Source: the supplement of paper PMC6555819

What was measured:
Experiment in all cases: PBM binding z-score (relative to random genomic background probes); higher = stronger binding; sequences stand for … in GC…GCGATTGACAGCGTAGAATGAAGG
[1] = tested on: PPARg:RXRa DBDmut IVT, anti-RXR (DBD mutation: RXRa K156A/R161A, NR concentration 270 nM, RXRa partner concentration 90 nM)
In short: (§1)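 Binding buffer was PBS pH 7.4 with 2% milk, 0.02% Triton X-100, 1 mM DTT, 0.2 mg/mL BSA and 0.4 mg/ml salmon testes DNA. In it, ligand-free nuclear receptor dimers were incubated 1 h on custom Agilent 4×180K protein-binding microarrays carrying double-stranded probes. Antibodies against each partner (one per run) detected binding, and z-scores were calculated against random background probes after regression normalization of scanned fluorescence.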

[2] = tested on: PPARg:RXRa IVT, anti-PPARg (NR concentration 270 nM, RXRa partner concentration 90 nM)
In short: as §1

[3] = tested on: PPARg DBDmut:RXRa IVT, anti-PPARg (DBD mutation: PPARg1 K132A/R137A, NR concentration 270 nM, RXRa partner concentration 90 nM)
In short: as §1

[4] = tested on: PPARg DBDmut IVT, anti-PPARg (DBD mutation: PPARg1 K132A/R137A, NR concentration 270 nM)
In short: as §1

[5] = tested on: PPARg homodimer (NR concentration 180 nM)
In short: as §1

[6] = tested on: PXR:RXRa (NR concentration 270 nM, RXRa partner concentration 90 nM)
In short: as §1

[7] = tested on: PXR homodimer (NR concentration 270 nM)
In short: as §1

[8] = tested on: RARa:RXR (NR concentration 270 nM, RXRa partner concentration 90 nM)
In short: as §1

[9] = tested on: RARa homodimer (NR concentration 270 nM)
In short: as §1

[10] = tested on: RARb:RXRa (NR concentration 270 nM, RXRa partner concentration 90 nM)
In short: as §1

Sequence	PBM binding z-score [1]	PBM binding z-score [2]	PBM binding z-score [3]	PBM binding z-score [4]	PBM binding z-score [5]	PBM binding z-score [6]	PBM binding z-score [7]	PBM binding z-score [8]	PBM binding z-score [9]	PBM binding z-score [10]
TGTTGTAGATCAAAGGTTAAGAAAGCCGAAGCCT	-0.0218	3.76	0.531	0.517	1.54	2.04	0.18	2.87	0.902	1.89
GCTATTAGTTGAAAGGTCAACCGAATGATTCTCG	1.5	3.85	0.539	0.804	3.47	5.54	1.29	6.55	1.86	4.97
ACAGACAGCTGAGTGAAGGTAACTCAGCTGGACG	-0.835	-0.364	-0.856	-0.718	-1.12	-0.593	-0.603	-0.513	-0.693	-0.274
TCTATTATTTGAAGGGCAACCGACGAGTCCGTTT	2.78	0.734	0.771	1.44	2.12	1.23	1.48	0.961	3.23	1.56
TCTAGCAGGCCAGAGGGTCACTCATGAGGTACGG	0.668	1.02	-0.735	-1.14	0.486	1.64	-0.579	2.5	-0.79	2.24
ATAAGTAGGTTAGCTGGGGTCATTCAGACTAGGC	6.73	6.66	3.65	1.92	3.63	6.42	4.39	5.76	1.28	3.24
ACTCGGAGGACAAAGGTCGGAGCTACGCCAGTGA	-0.0622	1.75	-0.143	-0.29	0.786	1.29	-0.332	1.84	-0.447	2.34
CTTTACGGGTCACTCCAGGTTATAGCATCGGAGT	4.09	4.57	1.34	1.05	2.31	5.1	0.416	3.97	0.111	3.96
TCAGACAGGTGAAGTTAACTCAGGTACGCAGTCG	2.34	0.646	0.282	-0.426	0.226	0.543	0.31	0.876	0.495	1.03
CGTCCAAGGTCAGCAGGTCTGTGAAAGCGACGTG	2.57	2.56	0.914	-0.164	2.67	2.58	0.407	3.61	0.46	4.85
TCATATAGGTAAATGCTAGGTGAAAGTACGATCT	3.93	3.03	1.24	1.57	0.891	0.968	0.678	1.38	1.13	0.64
AGTCAAAGTTCAGGATGAGGTAACGTAAAGCACG	0.224	2.35	0.915	0.721	2.23	3.14	1.49	3.09	0.768	4.37
CCTCGGAGGACAGGAGGTCAGAGCTGTCCGCTTT	0.39	0.452	-1.92	-2.09	1.28	1.81	-0.0765	2.05	-0.0884	2.82
ACAGACAGGTGAGGGAAGGTAACTCAGCTGGACG	0.476	0.747	0.431	-0.614	-0.102	-0.00447	-0.0527	0.343	-0.347	0.622
GCTGCTAGGTCAGGTTGGTGAGCTAACGGGTACG	2.52	1.93	-0.822	-0.37	0.201	0.142	-0.5	0.873	-0.817	3.24
ACAGACAGGTGATGAAGGTAACTCAAGCTATCAT	0.0752	0.481	-0.066	0.468	0.000193	-0.188	0.00644	-0.191	0.18	0.252
AGTCAAAGTTCACTAGGTAACGTTAGATTCAGCT	2.64	4.82	1.46	1.15	2.91	3.95	2.61	3.1	0.915	4.65
ATCTCTAGGCAAAGATAGTTCAGTGAATGCAAAT	0.0233	0.0871	0.389	0.566	-0.0165	-0.0478	0.35	-0.456	0.524	0.211
CCTACTGGGCAATCAGGTCATTGATATCAACGTT	2.45	3.55	0.181	-0.716	0.487	1.48	0.775	1.95	0.376	1.69
TGAATGAGGTTAAAGATGAGGGAACGTGGCGTCG	2.54	2.8	0.619	0.196	0.933	1.49	0.214	2.17	0.368	2.1
GCATATAGGTAATACAAGGTTAAAGTCCGATTGT	4.38	3.23	0.799	0.913	1.39	2.6	0.613	2.53	0.428	0.87
CGAACTAGGTCATTGACAGGACAGTGACTAGTAA	8.03	8.27	2.04	1.38	0.886	1.81	0.0529	2.44	0.0227	3.58
ATACCAAGGTGATCGTGAGGACGTTGATACTAAC	0.171	1.03	0.678	-0.134	-0.121	0.502	0.387	1.03	0.115	0.704
TGCATGAGGTTAAAGATCAGGGAACGTGGCGTCG	0.0827	1.55	0.0491	0.396	1.07	2.23	0.0644	2.93	0.611	2.23
CAAACTAGGTCAAGGTTAAAGTCGGTTTGTGCCA	8.28	8.73	1.13	0.568	2.77	3.05	0.428	3.41	0.337	4.2

Sequence	PBM binding z-score [1]	PBM binding z-score [2]	PBM binding z-score [3]	PBM binding z-score [4]	PBM binding z-score [5]	PBM binding z-score [6]	PBM binding z-score [7]	PBM binding z-score [8]	PBM binding z-score [9]	PBM binding z-score [10]
CAAACTAGGTAACAGAGGTCAAAGTCCGTGCGTA	6.99	6.88	1.9	1.28	4.37	6	3.25	6.67	1.62	4.11
CCTATTACTTGACCATAAGGGCAACCGAAGCTCG	0.621	0.836	0.25	1.09	1.41	0.749	1.2	1.05	2.03	1.61
ACTTACGGGTCAACGAGGTTATCGCACGCGTATA	4.15	4.2	2.65	1.38	3.14	5.58	4.21	5.88	0.958	4.4
AGTCAAAGTTCAGGACAAGGTAACGTAAAGCACG	-0.163	2.21	1.02	0.792	2.91	3.12	1.58	3.09	1.2	4.38
AGAGCGAGGGCAATGAGTTGATAGCACGGGTGGC	0.771	0.253	0.00949	-1.18	-0.656	1.38	4.01	0.0108	-1	2.13
TCGAGTAGGTTATTCGGGGCATTCAGCCAACATA	3.04	2.49	-0.276	-0.446	-0.00227	0.948	0.669	0.746	-0.612	0.781
TGAATGAGGCTAAAGATCAGGGAACGTGGCGTCG	-0.0886	1.02	0.37	-0.283	-0.62	-0.523	-0.778	-0.214	-0.864	0.177
CGTCAAAGTTCAAGGGAACGTAACAGAAAGCAGC	0.445	1.36	0.481	1.2	2.69	3.89	2.32	3.09	1.28	5.11
CGTCAAAGTTCAACTAAGGTAACGTAAAGCACGC	0.3	2.33	1.23	0.815	2.8	5.69	3.56	4.67	2.05	5.43
ATATGTAGGTTAGATGGGGTCATTCAGACTAGGC	6.56	6.05	2.97	2.15	2.79	6.56	4.01	6.01	1.98	2.93
TGTCAAAGTGCAAAGGTAACGTAAGTATCCACAC	0.00516	2.98	0.574	0.92	1.09	1.76	0.397	2.57	0.0756	2.38
CAGCCTTGGTCAGGGCCAGTATAGGAGGAACGTT	-0.703	-0.873	-1.09	-1.73	-1.21	-0.903	-0.901	-0.84	-0.916	0.481
CGACCTAGGTCATTGACAGGACAGTGAATAGTAA	3.78	3.8	0.789	0.214	2.3	1.99	-0.114	3.08	0.169	3.9
CGTCCAAAGTCAATGCTAGGTCAGTGAAAGCATT	0.0357	0.544	-0.669	-0.616	1.04	0.434	-0.027	1.07	0.396	1.68
TAGCCTAGGTCATGGGCCATTATACCACGCGAAC	1.69	3.57	0.221	-0.316	1.41	1.81	-0.0788	2.65	-0.113	3.98
AATCAAAGTTCACTAGGTAACGTAAGATTCAGCT	2.41	4.17	1.22	1.64	2.31	3.75	2	2.5	1.15	4.72
TCTAGTTGGCCACGGAGGTCACACACGACGGGTA	1.59	2.78	1.61	0.255	2.19	4.03	0.788	3.94	0.587	3.35
GCTAGCAGGTCATTTGGGTCACTCAATGACGGGC	3.89	4.84	0.133	-0.577	1.31	3.98	4.92	3.92	0.247	3.94
TCTAGCAGGCCAGAGGGTCAATCAAGAGGTACGG	0.793	0.929	-2.08	-0.99	1.31	1.76	-0.442	2.63	-0.831	2.25
CTTGAAAGGTCGGTTGAGGTGAGTATACGGATAA	0.154	0.996	-0.0609	0.067	0.811	3.33	0.421	2.5	-0.0411	2.97
CCTGCTAGGTCATGGTCACCTAATCTACAGTATG	5	5.09	0.83	0.207	1.89	1.82	-0.294	2.75	-0.115	3.98
CCTACTGGGCCACGAAAGGTCATTGTTTCAGTGA	5.79	6.05	1.13	0.571	3.37	5.45	2.06	5.42	0.917	4.06
ATATGTAGGTTACATCCGGGCCATTCAGGCTATG	7.19	7.09	3.74	3.02	0.583	0.633	0.119	0.816	0.221	1.15
TCAGACGGGTGAAGGTAACTCAGGTACGCAGTCG	1.98	0.818	-0.457	-0.479	0.581	0.181	-0.137	0.411	-0.487	0.641
